# Test results from PubChem BioAssay (EPA / NIEHS).
# Activity calls are given as the source filed them. The calls were made as follows: active = hit-call score of the fitted dose curve at least 0.9, where 1 is the maximum; inactive = score below 0.9.
# Assays:
# Conditions in all cases: mRNA level, 48 h; actives raise or lower the signal
# [1] = read-out: Lipase C (LIPC), LIPC (gene 3990); test: LTEA_HepaRG_LIPC: Life Technologies and Expression Analysis (LTEA) Assay for Lipase C (LIPC) using HepaRG (AID 2283514)
# Summary of the method: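 Read-out is LIPC transcript level by TaqMan qRT-PCR, normalized to three housekeeping genes, after 48 h chemical treatment of human HepaRG liver cells. Curves span eight concentrations topping at 100 uM; activity in either direction scored relative to 0.5% DMSO.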
# [2] = read-out: Lipoprotein lipase (LPL), LPL (gene 4023); test: LTEA_HepaRG_LPL: Life Technologies and Expression Analysis (LTEA) Assay for Lipoprotein lipase (LPL) using HepaRG (AID 2283515)
# Summary of the method: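 Read-out is LPL transcript level by qRT-PCR, normalized to three housekeeping genes and fitted bidirectionally against the DMSO control. Human HepaRG cells received chemicals for 48 h at up to 100 uM.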
# [3] = read-out: MicroRNA 122 (MIR122), gene 406906; test: LTEA_HepaRG_MIR122: Life Technologies and Expression Analysis (LTEA) Assay for MicroRNA 122 (MIR122) using HepaRG (AID 2283516); also: the transcript read is the microRNA miR-122
# Summary of the method: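 HepaRG, 48 h exposure, 8-pt half-log from 100 uM, 0.5% DMSO; TaqMan qRT-PCR; bidirectional fit vs DMSO.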
# [4] = read-out: matrix metalloproteinase-10 (MMP10), MMP10 (gene 4319); test: LTEA_HepaRG_MMP10: Life Technologies and Expression Analysis (LTEA) Assay for matrix metalloproteinase-10 (MMP10) using HepaRG (AID 2283517)
# Summary of the method: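 Gain or loss of MMP10 mRNA is fitted relative to the 0.5% DMSO vehicle. The human hepatic line HepaRG receives a 48-hour serum-free exposure, in duplicate, with a maximum concentration of 100 uM.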
# MYC, MYC (gene 4609) = test: LTEA_HepaRG_MYC: Life Technologies and Expression Analysis (LTEA) Assay for MYC using HepaRG (AID 2283518)
# Summary of the method: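 Cells are thawed, plated and cultured 48 h, then treated for 48 h with test chemicals (eight half-log concentrations from 100 uM, 0.5% DMSO vehicle). RNA is isolated and MYC expression quantified by qRT-PCR against three housekeeping genes.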
# [5] = read-out: matrix metalloproteinase-3 (MMP3), MMP3 (gene 4314); test: LTEA_HepaRG_MMP3: Life Technologies and Expression Analysis (LTEA) Assay for matrix metalloproteinase-3 (MMP3) using HepaRG (AID 2283519)
# Summary of the method: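 HepaRG, human; 48 h dosing, 8 conc. (max 100 uM, half-log), duplicate, 0.5% DMSO. Readout: MMP3 transcript by Fluidigm TaqMan qRT-PCR, ACTB/GAPDH/POLR2A-normalised. Gain or loss fitted vs DMSO.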
# [6] = read-out: Paternally Expressed 10 (PEG10), PEG10 (gene 23089); test: LTEA_HepaRG_PEG10: Life Technologies and Expression Analysis (LTEA) Assay for Paternally Expressed 10 (PEG10) using HepaRG (AID 2283520);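 as to AC50: PEG10 transcript by qRT-PCR normalised to ACTB GAPDH and POLR2A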
# Summary of the method: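 Chemicals tested on HepaRG cells for 48 h, highest concentration 100 uM. PEG10 expression assessed by qRT-PCR relative to DMSO control.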
# [7] = read-out: Phosphatase and tensin (PTEN), PTEN (gene 5728); test: LTEA_HepaRG_PTEN: Life Technologies and Expression Analysis (LTEA) Assay for Phosphatase and tensin (PTEN) using HepaRG (AID 2283523)
# Summary of the method: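 Read-out is PTEN transcript level by multiplexed TaqMan qRT-PCR after 48 h chemical treatment of human HepaRG cultures in serum-free induction medium. Concentrations spanned 100 uM downward in half-log steps, 0.5% DMSO throughout; activity fitted in both directions against vehicle.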
# [8] = read-out: solute carrier (SLC22A1), SLC22A1 (gene 6580); test: LTEA_HepaRG_SLC22A1: Life Technologies and Expression Analysis (LTEA) Assay for solute carrier (SLC22A1) using HepaRG (AID 2283524);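 as to AC50: differentiated human HepaRG liver cells in serum-free induction medium; TaqMan qRT-PCR normalized to ACTB GAPDH and POLR2A housekeeping genes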
# Summary of the method: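 HepaRG (human liver line), 48 h dosing in serum-free induction medium; 8 conc., half-log down from 100 uM, 0.5% DMSO vehicle, duplicates. Endpoint: SLC22A1 mRNA, qRT-PCR, housekeeping-normalized; gain/loss fit vs DMSO.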
# [9] = read-out: Pyruvate Dehydrogenase Kinase 4 (PDK4), PDK4 (gene 5166); test: LTEA_HepaRG_PDK4: Life Technologies and Expression Analysis (LTEA) Assay for Pyruvate Dehydrogenase Kinase 4 (PDK4) using HepaRG (AID 2283525)
# Summary of the method: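 In this multiplexed human HepaRG expression assay, cells are treated 48 h with test chemicals across an eight-point range starting at 100 uM. PDK4 mRNA changes, normalized to ACTB/GAPDH/POLR2A, are fitted in both directions relative to vehicle.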
# [10] = read-out: NAD(P)H dehydrogenase [quinone] 1 (NQO1), NQO1 (gene 1728); test: LTEA_HepaRG_NQO1: Life Technologies and Expression Analysis (LTEA) Assay for NAD(P)H dehydrogenase [quinone] 1 (NQO1) using HepaRG (AID 2283526)
# Summary of the method: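 Human HepaRG hepatic cells received chemicals for 48 h in serum-free induction medium with 0.5% DMSO, up to 100 uM. Expression was assessed by TaqMan qRT-PCR against housekeeping controls and fitted bidirectionally against DMSO.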
# [11] = read-out: Nuclear factor erythroid 2-related factor 2 (Homo sapiens) (UniProt Q16236); test: LTEA_HepaRG_NFE2L2: Life Technologies and Expression Analysis (LTEA) Assay for Nuclear factor erythroid 2-related factor 2 (NFE2L2) Transcription Factor using HepaRG (AID 2283527);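 as to outcome: TaqMan qRT-PCR transcript level normalised to ACTB GAPDH and POLR2A housekeeping genes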
# Summary of the method: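 Transcript level of NFE2L2 is the read-out, measured by microfluidic TaqMan qRT-PCR and normalized to three housekeeping genes. Human HepaRG cultures received test chemical for 48 h at up to 100 uM in half-log steps. Gain or loss of signal is fitted relative to 0.5% DMSO.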
# [12] = read-out: succinate dehydrogenase complex iron sulfur subunit B (SDHB), SDHB (gene 6390); test: LTEA_HepaRG_SDHB: Life Technologies and Expression Analysis (LTEA) Assay for succinate dehydrogenase complex iron sulfur subunit B (SDHB) using HepaRG (AID 2283528)
# Summary of the method: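 A human HepaRG culture in serum-free induction medium received test chemicals for 48 h over an eight-point range capped at 100 uM. SDHB expression change was quantified by qRT-PCR.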
# [13] = read-out: Signal transducer and activator of transcription 3 (Homo sapiens) (UniProt P40763); test: LTEA_HepaRG_STAT3: Life Technologies and Expression Analysis (LTEA) Assay for Signal transducer and activator of transcription (STAT3) using HepaRG (AID 2283529)
# Summary of the method: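 Read-out is STAT3 mRNA level by qRT-PCR, normalized to three housekeeping genes, in human HepaRG liver cells treated for 48 h. Concentrations ran from 100 uM downward in half-log steps; curves were fitted for gain or loss relative to 0.5% DMSO.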
# [14] = read-out: sulfotransferase 2A1 (SULT2A1), SULT2A1 (gene 6822); test: LTEA_HepaRG_SULT2A1: Life Technologies and Expression Analysis (LTEA) Assay for sulfotransferase 2A1 (SULT2A1) using HepaRG (AID 2283531)
# Summary of the method: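 Cells were plated and cultured 48 h, switched to serum-free induction medium, then dosed in duplicate for 48 h (8 concentrations, max 100 uM). RNA was isolated and SULT2A1 expression measured by qRT-PCR; gain or loss of signal fitted relative to DMSO.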
# [15] = read-out: Transforming Growth Factor (TGFA), TGFA (gene 7039); test: LTEA_HepaRG_TGFA: Life Technologies and Expression Analysis (LTEA) Assay for Transforming Growth Factor (TGFA) using HepaRG (AID 2283532)
# Summary of the method: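 HepaRG (human liver line), 48 h exposure, 8 conc. half-log down from 100 uM, 0.5% DMSO vehicle, duplicates; serum-free induction medium. TGFA mRNA by TaqMan qRT-PCR, ACTB/GAPDH/POLR2A normalization; gain/loss fit vs DMSO.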
# [16] = read-out: Transforming Growth Factor (TGFB1), TGFB1 (gene 7040); test: LTEA_HepaRG_TGFB1: Life Technologies and Expression Analysis (LTEA) Assay for Transforming Growth Factor (TGFB1) Transporter using HepaRG (AID 2283533)
# Summary of the method: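 Expression change of TGFB1 in human HepaRG cells is measured after a 48 h chemical exposure, up to 100 uM in 0.5% DMSO vehicle. Curves are fitted in both directions relative to the DMSO baseline.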
# [17] = read-out: solute carrier (SLCO1B1), SLCO1B1 (gene 10599); test: LTEA_HepaRG_SLCO1B1: Life Technologies and Expression Analysis (LTEA) Assay for solute carrier (SLCO1B1) using HepaRG (AID 2283530)
# Summary of the method: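 Gain or loss of SLCO1B1 mRNA is fitted against the 0.5% DMSO vehicle in human HepaRG liver cells treated 48 h at up to 100 uM in half-log steps. Expression comes from qRT-PCR normalized to endogenous controls.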
# [18] = read-out: Protein phosphatase 2A (PPP2R4), PTPA (gene 5524); test: LTEA_HepaRG_PPP2R4: Life Technologies and Expression Analysis (LTEA) Assay for Protein phosphatase 2A (PPP2R4) using HepaRG (AID 2283522)
# Summary of the method: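 Gene-expression endpoint in HepaRG hepatic cells: 48 h treatment across eight half-log concentrations up to 100 uM in 0.5% DMSO. PPP2R4 mRNA by qRT-PCR, normalized to three endogenous control genes.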
# [19] = read-out: Nuclear factor NF-kappa-B p105 subunit (Homo sapiens) (UniProt P19838); test: LTEA_HepaRG_NFKB1: Life Technologies and Expression Analysis (LTEA) Assay for Nuclear Factor Kappa B Subunit 1 (NFKB1) using HepaRG (AID 2283521);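 also: differentiated human HepaRG liver cells in serum-free induction medium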
# Summary of the method: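 Human HepaRG cells receive eight half-log concentrations, highest 100 uM, for 48 h. NFKB1 expression is then quantified by qRT-PCR and analysed for up- or down-regulation relative to 0.5% DMSO vehicle.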
# Nuclear factor erythroid 2-related factor 2 (Homo sapiens), sequence (Q16236 whole entry, looked up): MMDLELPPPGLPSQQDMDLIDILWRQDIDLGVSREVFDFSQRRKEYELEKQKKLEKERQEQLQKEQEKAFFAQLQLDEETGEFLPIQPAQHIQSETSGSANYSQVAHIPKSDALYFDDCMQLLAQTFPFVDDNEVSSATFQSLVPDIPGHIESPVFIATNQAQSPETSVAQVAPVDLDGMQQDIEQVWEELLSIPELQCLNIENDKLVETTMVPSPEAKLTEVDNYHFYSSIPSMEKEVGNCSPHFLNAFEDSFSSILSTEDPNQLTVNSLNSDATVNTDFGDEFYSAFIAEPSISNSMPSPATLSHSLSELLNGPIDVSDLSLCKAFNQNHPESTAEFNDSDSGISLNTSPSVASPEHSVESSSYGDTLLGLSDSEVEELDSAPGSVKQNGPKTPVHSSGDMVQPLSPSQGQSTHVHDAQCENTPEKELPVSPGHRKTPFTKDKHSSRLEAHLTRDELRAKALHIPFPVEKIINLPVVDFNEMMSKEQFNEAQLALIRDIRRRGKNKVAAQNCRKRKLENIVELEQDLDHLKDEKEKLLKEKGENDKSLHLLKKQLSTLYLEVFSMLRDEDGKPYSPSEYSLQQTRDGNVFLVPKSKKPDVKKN
# Signal transducer and activator of transcription 3 (Homo sapiens), sequence (P40763 whole entry, looked up): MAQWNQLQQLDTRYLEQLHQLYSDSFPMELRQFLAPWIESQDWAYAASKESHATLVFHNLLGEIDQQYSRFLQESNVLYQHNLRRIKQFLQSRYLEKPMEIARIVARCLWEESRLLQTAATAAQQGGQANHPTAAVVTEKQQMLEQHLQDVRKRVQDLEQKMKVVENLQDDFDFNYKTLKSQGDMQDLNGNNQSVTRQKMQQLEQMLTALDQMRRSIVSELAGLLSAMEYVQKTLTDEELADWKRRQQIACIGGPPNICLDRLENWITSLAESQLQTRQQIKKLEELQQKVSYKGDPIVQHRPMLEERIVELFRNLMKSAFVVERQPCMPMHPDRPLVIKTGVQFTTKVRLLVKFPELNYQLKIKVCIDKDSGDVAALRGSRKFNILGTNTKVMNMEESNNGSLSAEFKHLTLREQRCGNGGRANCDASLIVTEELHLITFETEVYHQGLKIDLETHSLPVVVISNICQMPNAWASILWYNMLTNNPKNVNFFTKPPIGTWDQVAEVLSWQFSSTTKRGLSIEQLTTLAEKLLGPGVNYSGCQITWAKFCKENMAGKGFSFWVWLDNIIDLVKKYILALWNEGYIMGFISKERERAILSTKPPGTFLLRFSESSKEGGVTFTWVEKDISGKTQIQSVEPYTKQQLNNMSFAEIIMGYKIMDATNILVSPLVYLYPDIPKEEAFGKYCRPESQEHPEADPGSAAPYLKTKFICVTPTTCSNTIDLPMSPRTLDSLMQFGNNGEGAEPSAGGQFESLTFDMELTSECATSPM
# Nuclear factor NF-kappa-B p105 subunit (Homo sapiens), sequence (P19838 whole entry, looked up): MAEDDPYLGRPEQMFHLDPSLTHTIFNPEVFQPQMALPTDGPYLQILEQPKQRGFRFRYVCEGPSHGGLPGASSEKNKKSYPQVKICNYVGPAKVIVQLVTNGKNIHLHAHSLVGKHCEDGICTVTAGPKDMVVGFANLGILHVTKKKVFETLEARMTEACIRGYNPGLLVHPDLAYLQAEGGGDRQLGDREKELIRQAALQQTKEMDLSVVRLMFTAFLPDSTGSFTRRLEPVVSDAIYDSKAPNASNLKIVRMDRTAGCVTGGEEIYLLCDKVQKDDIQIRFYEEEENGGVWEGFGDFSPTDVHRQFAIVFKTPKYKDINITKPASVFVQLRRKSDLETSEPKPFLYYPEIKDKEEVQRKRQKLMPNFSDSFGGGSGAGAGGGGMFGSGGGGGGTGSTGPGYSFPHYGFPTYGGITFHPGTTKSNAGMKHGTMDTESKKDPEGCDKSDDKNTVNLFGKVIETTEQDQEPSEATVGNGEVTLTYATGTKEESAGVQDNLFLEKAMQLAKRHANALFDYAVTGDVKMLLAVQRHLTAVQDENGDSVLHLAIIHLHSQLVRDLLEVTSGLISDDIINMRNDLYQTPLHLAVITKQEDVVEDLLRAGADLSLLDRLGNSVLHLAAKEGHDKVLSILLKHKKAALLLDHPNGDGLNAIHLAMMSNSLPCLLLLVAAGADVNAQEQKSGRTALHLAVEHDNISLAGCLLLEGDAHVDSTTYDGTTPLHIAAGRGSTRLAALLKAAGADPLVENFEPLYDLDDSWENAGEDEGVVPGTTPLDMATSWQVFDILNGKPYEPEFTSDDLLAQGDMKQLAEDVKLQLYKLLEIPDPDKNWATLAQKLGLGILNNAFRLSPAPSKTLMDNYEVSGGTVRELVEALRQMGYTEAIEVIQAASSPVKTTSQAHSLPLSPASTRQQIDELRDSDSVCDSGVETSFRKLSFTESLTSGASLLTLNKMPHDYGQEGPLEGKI
smiles,measurement,setting,value
O=P(OCCCl)(OCCCl)OCCCl,outcome,[1],inactive
same,outcome,[2],inactive
same,outcome,[3],inactive
same,outcome,[4],inactive
same,outcome,"MYC, MYC (gene 4609)",inactive
same,AC50,[5],67.3 µM (active)
same,outcome,[6],inactive
same,outcome,[7],inactive
same,outcome,[8],inactive
same,outcome,[9],inactive
same,outcome,[10],inactive
same,outcome,[11],inactive
same,outcome,[12],inactive
same,outcome,[13],inactive
same,outcome,[14],inactive
same,outcome,[15],inactive
same,outcome,[16],inactive
CC(C)(O)c1cnn2c(-c3ccc(F)c(-c4c(F)cccc4C#N)c3)cnc2n1,AC50,[1],2.9 µM (active)
same,outcome,[2],inactive
same,AC50,[3],13.1 µM (active)
same,outcome,[4],inactive
same,outcome,"MYC, MYC (gene 4609)",inactive
same,outcome,[5],inactive
same,outcome,[6],inactive
same,outcome,[7],inactive
same,AC50,[8],9.92 µM (active)
same,outcome,[9],inactive
same,outcome,[10],inactive
same,AC50,[11],6.33 µM (active)
same,outcome,[12],inactive
same,outcome,[13],inactive
same,outcome,[14],inactive
same,AC50,[15],12.6 µM (active)
same,outcome,[16],inactive
Clc1ccc(C(c2ccc(Cl)cc2)C(Cl)Cl)cc1,outcome,[1],inactive
same,outcome,[2],inactive
same,outcome,[3],inactive
same,outcome,[4],inactive
same,outcome,"MYC, MYC (gene 4609)",inactive
same,outcome,[5],inactive
same,outcome,[6],inactive
same,outcome,[7],inactive
same,AC50,[8],78.2 µM (active)
same,outcome,[9],inactive
same,outcome,[10],inactive
same,outcome,[11],inactive
same,outcome,[12],inactive
same,outcome,[13],inactive
same,outcome,[17],inactive
same,outcome,[14],inactive
same,outcome,[15],inactive
same,outcome,[16],inactive
C[C@]12C=CC3=C4CCC(=O)C=C4CC[C@H]3[C@@H]1CC[C@@H]2O,outcome,[2],inactive
same,AC50,[3],69.6 µM (active)
same,outcome,[4],inactive
same,outcome,"MYC, MYC (gene 4609)",inactive
same,outcome,[5],inactive
same,AC50,[6],0.805 µM (active)
same,outcome,[7],inactive
same,AC50,[8],41 µM (active)
same,outcome,[9],inactive
same,outcome,[10],inactive
same,outcome,[11],inactive
same,outcome,[12],inactive
same,outcome,[13],inactive
same,AC50,[17],9.92 µM (active)
same,AC50,[14],81.8 µM (active)
same,outcome,[15],inactive
same,outcome,[16],inactive
COP(=S)(OC)SCN1C(=O)c2ccccc2C1=O,outcome,[1],inactive
same,outcome,[2],inactive
same,outcome,[3],inactive
same,outcome,[4],inactive
same,outcome,"MYC, MYC (gene 4609)",inactive
same,outcome,[5],inactive
same,outcome,[6],inactive
same,outcome,[7],inactive
same,outcome,[8],inactive
same,outcome,[9],inactive
same,outcome,[10],inactive
same,outcome,[11],inactive
same,outcome,[12],inactive
same,outcome,[13],inactive
same,outcome,[14],inactive
same,outcome,[15],inactive
same,outcome,[16],inactive
N#CC(Br)Br,outcome,[1],inactive
same,outcome,[2],inactive
same,outcome,[4],inactive
same,outcome,"MYC, MYC (gene 4609)",inactive
same,outcome,[5],inactive
same,outcome,[6],inactive
same,outcome,[18],inactive
same,outcome,[7],inactive
same,outcome,[8],inactive
same,outcome,[9],inactive
same,outcome,[10],inactive
same,outcome,[11],inactive
same,outcome,[12],inactive
same,outcome,[13],inactive
same,outcome,[15],inactive
same,outcome,[16],inactive
Nc1ccc(Cc2ccc(N)cc2)cc1,outcome,[1],inactive
same,outcome,[2],inactive
same,outcome,[3],inactive
same,outcome,[4],inactive
same,outcome,"MYC, MYC (gene 4609)",inactive
same,outcome,[6],inactive
same,outcome,[19],inactive
same,outcome,[7],inactive
same,outcome,[8],inactive
same,outcome,[9],inactive
same,outcome,[10],inactive
same,outcome,[11],inactive
same,outcome,[12],inactive
same,outcome,[13],inactive
same,outcome,[14],inactive
same,outcome,[15],inactive
same,outcome,[16],inactive
CCOc1cccc(C2(N3CCN(c4ccccc4)CC3)CCC(C)CC2)c1 (stereo unspecified),outcome,[1],inactive
same,outcome,[2],inactive
same,outcome,[3],inactive
same,outcome,[4],inactive
same,outcome,"MYC, MYC (gene 4609)",inactive
same,AC50,[5],89.9 µM (active)
same,outcome,[6],inactive
same,outcome,[7],inactive
same,outcome,[8],inactive
same,outcome,[9],inactive
same,outcome,[10],inactive
same,outcome,[11],inactive
same,outcome,[12],inactive
same,outcome,[13],inactive
same,outcome,[14],inactive
same,outcome,[15],inactive
same,outcome,[16],inactive
